# Results from paper PMC4552634, “A New Set of Chemical Starting Points with Plasmodium falciparum Transmission-Blocking Potential for Antimalarial Drug Discovery” (PLoS ONE, 2015).
# The campaign covered roughly 13,000 compounds. About 3,200 (25%) showed an effect of 50% or more. The list shows a part of the results.
# System: P. falciparum stage V gametocytes
# Design: BacTiter-Glo ATP luminescence viability of purified stage V gametocytes in 384-well plates, per cent inhibition versus DMSO
# Details: 48 h, 5 µM; inhibitor
row,Structure (SMILES),% Inhibition
1,Oc1ccccc1N1CCN(c2ccc(-c3nc4ccccc4[nH]3)cn2)CC1 [TCMDC-124820],-75.14%
2,O=S(=O)(c1ccc2cc[nH]c2c1)N1CCC[C@@H]1CCN1CCC(c2c[nH]c3cnccc23)CC1 [TCMDC-141158],68.56%
3,O=C(c1ccc(-c2ccc(-c3nc4ccccc4[nH]3)s2)cc1)N1CCCCC1CN1CCC(O)C1 (centres unmarked) [TCMDC-132341],-18.79%
4,COc1cc(Nc2ccnc3cc(-c4ccccn4)ccc23)cc(OC)c1OC [TCMDC-138203],0.8769%
5,CCNC(=O)Nc1ccc(-c2cccc(-c3nc4c(C)cccc4[nH]3)c2)cc1 [TCMDC-133171],-9.855%
6,COc1cc(Cc2cnc(N)nc2N)cc(OCCCCC#N)c1OC [TCMDC-138035],-14.37%
7,CN(C)CCCNCc1ccc(-c2ccc(F)c(Cl)c2)o1 [TCMDC-125238],41.34%
8,Clc1ncccc1-c1nc(NCCC(c2ccccc2)c2ccccc2)no1 [TCMDC-134181],13.92%
9,COc1ccc(C2C(C(=O)Nc3ccccc3)=C(C)Nc3c(C(=O)Nc4ccccc4)cnn32)cc1 (centres unmarked) [TCMDC-125284],-13.81%
10,Fc1ccc2[nH]c3c(NCCN4CCCCC4)ncnc3c2c1 [TCMDC-123757],-41.7%
11,CN(C)c1ccc(-c2csc(C(=O)NCC3CCN(Cc4cccc(C(F)(F)F)c4)C3)c2)cc1 (centres unmarked) [TCMDC-134486],49.29%
12,CCNc1cc(C)nc(Nc2ccc(NC(=O)C3CCCC3)cc2)n1 [TCMDC-124980],-0.5513%
13,Cc1cc(F)ccc1N(c1nc(-c2cc(Cl)ccc2Cl)cs1)C1CCNC1 (stereo not drawn) [TCMDC-136653],19.89%
14,CCCCCC(C)C(C)c1cc(O)c2c(c1)OC(C)(C)CC2(O)c1ccnn1C (centres unmarked) [TCMDC-131795],-1.098%
15,Cc1cc(CNCC(CCNc2cc(=O)c3ccccc3[nH]2)NCc2cc(Br)cc(Br)c2)oc1C (centres unmarked) [TCMDC-140347],61.99%
16,CCCCCCCc1c2c(C)c(C(=O)OCC)nc-2cc2n1CC(C)=C2C [TCMDC-124023],93.66%
17,CCCN1CCC2(CC1)NC(C(=O)NCCC(C)C)Cc1c2[nH]c2cc(Cl)ccc12 (stereo not drawn) [TCMDC-141295],-32.44%
18,CCCCCCCc1c(C)[nH]c2ccccc2c1=O [TCMDC-137425],37.94%
19,CC(=O)Nc1nc(C(=O)Nc2ccc(-c3cccc(-c4nc5ccc(F)cc5[nH]4)c3)cc2)cs1 [TCMDC-137122],-21.41%
20,COc1ccc(-c2ccc(S(=O)(=O)Nc3cc4c(cc3OC(C)C)CCN(C)CC4)cc2)cc1 [TCMDC-141487],10.97%
21,N=c1ccn(CC(=NO)c2ccc(Cl)c(Cl)c2)cc1 [TCMDC-139033],-35.74%
22,N=C1c2ccccc2CN1CC(=O)c1ccc(Cl)c(Cl)c1 [TCMDC-123783],-26.95%

row,Structure (SMILES),% Inhibition
1,Cc1nn(-c2ccccc2)c2c1C(c1ccc(C(C)C)cc1)N1C(=N2)N(Cc2ccccc2)c2ccccc21 (centres unmarked) [TCMDC-123903],-90.94%
2,Cc1ccc(O)cc1Nc1ccnc2ccc(-c3cccc(CN(C)C)c3)cc12 [TCMDC-138481],38.94%
3,Cc1cc(N2CC=CCC2)nc(/N=C(\N)Nc2ccc(Cl)cc2)n1 [TCMDC-131240],30.94%
4,CCC1CCc2cc(N)cc(-c3nc4c(c(C)nn4CC)c(=O)[nH]3)c2O1 (centres unmarked) [TCMDC-131857],1.879%
5,Oc1ccc(CCCNc2nc(NCc3ccccc3-c3ccccc3)nc(N3CCNCC3)n2)cc1 [TCMDC-133391],23.94%
6,CCNc1cc(C(=O)N[C@@H](Cc2ccccc2)[C@H](O)CNC2(CCC(C)C)CC2)cc(N2CCCCS2(=O)=O)c1 [TCMDC-135245],4.245%
7,COc1ccc(CNC2CCN(C)CC2)cc1-c1ccc(S(=O)(=O)NC2CCC2)c(C)c1 [TCMDC-132270],86.28%
8,COc1ccc(CCn2c(=N)c(C(=O)NCc3cccnc3)cc3c(=O)n4ccccc4nc32)cc1 [TCMDC-124471],25.4%
9,CCC[C@@H]([C@@H](Cc1ccc(C)s1)C(=O)N[C@@H](CNC(C)=O)C(=O)Nc1nccs1)N(O)C=O [TCMDC-138137],-97.54%
10,COC(=O)c1cccc(NC(=O)NCCNc2ccnc(Nc3ccc(F)cc3)n2)c1 [TCMDC-133642],41.44%
11,Cc1ccc2ccccc2c1CCCON1C(N)=NC(N)=NC1(C)C [TCMDC-131758],22.75%
12,CC(C)C(=O)NC(NC(=S)Nc1ccc(Br)cc1)C(Cl)(Cl)Cl (centres unmarked) [TCMDC-124131],29.56%
13,CCN(CC)CC(O)CNc1c2ccc([N+](=O)[O-])cc2nc2cc(OC)c(OC)cc12.Cl (centres unmarked) [TCMDC-138079],90.61%
14,CC(CN1CCN(C)CC1)C(=O)Nc1ccc(-c2ccc(-c3nc4ccc(C(F)(F)F)cc4[nH]3)cc2)cc1 (stereo not drawn) [TCMDC-137153],-5.664%
15,COc1ccc(CCN(C)CCOc2ccc(NC(=O)c3cccc4c(=O)c5cc(SC)ccc5[nH]c34)cc2)cc1OC [TCMDC-131958],53.19%
16,CCCCN(Cc1cccc(C(F)(F)F)c1Cl)c1ccc(C(O)(C(F)(F)F)C(F)(F)F)cc1 [TCMDC-135213],-4.716%
17,CC[C@H](NC(=O)c1c(CN2CCC(N3CCCCC3)CC2)c(-c2ccccc2)nc2c(Cl)c(O)ccc12)c1ccccc1 [TCMDC-140367],17.06%
18,O=C(Nc1cccc(CN2CCN(C(=O)c3ccccc3)CC2)c1)c1cccs1 [TCMDC-136325],14.84%
19,CCCSc1nc2c(c(=O)n1Cc1ccco1)C1(CCCCC1)Cc1ccccc1-2 [TCMDC-123897],-0.1623%
20,Cc1cc(-c2cccc(CNC3CCCC3)c2)ccc1S(=O)(=O)NCCN1CCCC1 [TCMDC-132279],103.9%
21,C=CCOc1ccc(C(=O)Nc2nonc2-c2ccc(OC)c(OC)c2)cc1 [TCMDC-125178],71.05%
22,O=C(Nc1cccc(C(F)(F)F)c1)c1ccc(S(=O)(=O)NCC2CCCN2CC2CCCCC2)cc1 (stereo not drawn) [TCMDC-133689],-36.87%

row,Structure (SMILES),% Inhibition
1,NCc1cccc(-c2cccc(CNC3CCN(Cc4ccccc4)CC3)c2)c1 [TCMDC-140477],86.14%
2,CC(C)(C)OC(=O)N[C@@H](CS(=O)(=O)CCN=C(N)COCc1ccccc1)C(=O)OC(C)(C)C [TCMDC-138107],24.21%
3,O=C(Nc1ccc(OC2CCN(Cc3ccccc3)CC2)c(Cl)c1)c1ccsc1 [TCMDC-133989],12.12%
4,O=C(Nc1ccc2c(c1)CCC2)N[C@H]1CCN(Cc2ccc(OCCCN3CCCCC3)cc2)C1 [TCMDC-141790],89.55%
5,COc1ccc(-c2ccccc2CNC2Cc3ccccc3C2)cc1S(=O)(=O)NCCN1CCCC1 [TCMDC-132211],56.67%
6,COc1ccccc1CCNc1nc(C)cc(N[C@@H](Cc2ccccc2)C(=O)NCc2cccc(F)c2)n1 [TCMDC-134893],92.55%
7,CC(C)(C)CCOC(=O)N1CCc2c(cc(O)c(O)c2Cl)C(c2ccc(O)cc2)C1 (centres unmarked) [TCMDC-141981],-77.14%
8,CCOc1cccc(C(=O)Nc2cccc(CN3CCCN(Cc4cccc(O)c4)CC3)c2)c1 [TCMDC-141861],-4.748%
9,COc1ccc2c(NN=Cc3cccc(F)c3)cc(C)nc2c1 [TCMDC-142085],106.9%
10,Nc1nc(N)c2c(ccc3nn(Cc4ccccc4)cc32)n1 [TCMDC-137757],-1.825%
11,CN1CC[C@@H](Oc2cc(C(=O)NCc3ccc(Cl)c(Cl)c3)ccc2C(F)(F)F)C1 [TCMDC-136228],28.38%
12,Cc1cc(N[C@@H](CC(C)C)C(=O)NCCOc2ccccc2)nc(NCCOc2ccccc2)n1 [TCMDC-134761],40.02%
13,COc1ccc(CCNCC(O)c2cccc(Br)c2)c(Cl)c1OC (stereo not drawn) [TCMDC-125478],12.88%
14,CC1=C(C(=O)Nc2cc3cn[nH]c3cc2F)C(c2cccc(O)c2F)CC(=O)N1 (centres unmarked) [TCMDC-136296],76.63%
15,Cn1nc(C(F)(F)F)cc1-c1ccc(C(=O)Nc2ccc3c(c2)CNCC3(C)C)s1 [TCMDC-141916],39.68%
16,Cc1cccc(C(=O)Nc2ccc(N3CCCN(Cc4cccc(O)c4)CC3)cc2)c1 [TCMDC-134958],-89.08%
17,O=C(NCc1cccc(C(F)(F)F)c1)C(c1cc2ccccc2o1)N1CCN(C(c2ccccc2)c2ccccc2)CC1 (centres unmarked) [TCMDC-141008],8.041%
18,COCC(=O)N(Cc1ccccc1-c1cccc(CNCc2ccc3c(c2)OCO3)c1)C1CCN(Cc2ccccc2)CC1 [TCMDC-140535],7.259%
19,CCCc1ccc(S(=O)(=O)Nc2ccc3c(c2)CCC3)cc1 [TCMDC-125822],10.44%
20,CS(=O)(=O)CCNCc1cccc(-c2cc3c(Nc4ccc(OCc5cccc(F)c5)c(Cl)c4)ncnc3s2)c1 [TCMDC-134654],-64.99%
21,Clc1ccc(-c2cc(-c3csc(NCCN4CCOCC4)n3)on2)c(Cl)c1 [TCMDC-140322],15.06%
